Among all 48,000 compounds or so, about 13,000 (27%) showed an effect of 50% or more. This is one part of the list.
test system: Wolbachia pipientis; assay: Anti-Wolbachia Cell-Based Screen; format: functional; set-up: scale not given: in the data most compounds retested in dose-response had high values; conditions: 5 µM

| SMILES | Percent Effect [%] |
| --- | --- |
| Cc1nc(-c2ccccc2)ccc1C(=O)N1CCN(CCO)CC1 | 1.858 |
| O=S(=O)(Cc1ccccc1)c1nnc(N2CCCC2)s1 | -13.72 |
| CC(c1nncn1C)n1cc(-c2cc(CN3CCCC3)cs2)nn1 (stereo not given) | 2.3 |
| CCC(C)(C)C(=O)N1C[C@@H]2C[C@@H](c3nnc(C)[nH]3)O[C@@H]2C1 | 92.76 |
| O=C(CNC(=O)c1ccoc1)NCCOc1ccc2c(c1)CCC2 | 14.09 |
| O=C1CCCc2occ(C(=O)N3CCCC(O)(CO)C3)c21 (stereo not given) | -7.191 |
| O=C(CCCOc1ccccc1)N1CCCC1Cn1cccn1 (stereo not given) | 116.1 |
| CCC(NC(=O)NCc1cc(Cl)ccc1OC)c1noc(C)n1 (stereo not given) | -1.249 |
| CCOC(=O)[C@]12CCCN(Cc3nccs3)C[C@H]1CN(CCN(C)C)C2.O=C(O)C(F)(F)F.O=C(O)C(F)(F)F.O=C(O)C(F)(F)F | 8.148 |
| Cc1nc(C2CCCN(C(=O)c3cccc(S(C)(=O)=O)c3)C2)no1 (stereo not given) | 8.734 |
| CCCn1nccc1-c1cnc(CC2CCN(C(C)=O)C2)cn1 (stereo not given) | 102.9 |
| CN(C)C(=O)c1cc2ncc(C(=O)NC3CCCC3)cc2n1C | 130.7 |
| Cc1c(-c2nnc(SCC(=O)O)n2C(C)c2ccccc2)cnn1C (stereo not given) | 8.856 |
| c1ccc(CN2CCOC3(CCCN(c4nccs4)C3)C2)cc1 (stereo not given) | -0.1767 |
| CC(=O)N1CC[C@@H]2CN(Cc3cccc(Cl)c3)S(=O)(=O)[C@@H]2CC1 | -7.404 |
| CCC(C)(NCC(=O)NC(C)C)c1nccs1 (stereo not given) | -10.98 |
| CCCc1nc(C)c(CNc2nc(C)nc3oc(C)nc23)s1 | 10.41 |
| O=C(NCc1nnc2n1CCCCC2)N1CCC2(CCCCC2)C1 | -0.2574 |
| CCN(CC)C(C(=O)Nc1ccc2c(c1)CCC(=O)N2)c1ccccc1 (stereo not given) | -21.99 |
| Cn1cccc1C(=O)N1CC[C@H]2[C@H]1CCN2CC1CC1.O=C(O)C(F)(F)F | 2.648 |
| COCCN1CC(C(=O)NCc2ccc(C)s2)CC1=O (stereo not given) | -3.089 |
| CC(C)(CNC(=O)OC(C)(C)C)NC(=O)C1CC(=O)N(C2CC2)C1 (stereo not given) | 10.96 |
| Cc1cc(CN2CC[C@H]3[C@H]2CCN3S(C)(=O)=O)oc1C.O=C(O)C(F)(F)F | -17.79 |
| CCn1ccnc1CN1CCN(CC(O)c2cccc(F)c2)CC1 (stereo not given) | 152.7 |

| SMILES | Percent Effect [%] |
| --- | --- |
| Cc1cc(C)c2cc(CNCc3ccco3)c3nn(C)c(=O)n3c2c1 | 111.5 |
| Cn1cccc1-c1cc(C(=O)N2CCCC2c2nccs2)[nH]n1 (stereo not given) | -11.21 |
| CS(=O)(=O)c1ccc(O[C@H]2COCCN(C(=O)c3ccno3)C2)cc1 | -17.98 |
| Cc1cn2c(=O)c(-c3ccnc(NC4CCOCC4)n3)cnc2s1 | 101.9 |
| Cn1cc(N2CC3(CCN(S(C)(=O)=O)C3)CC2=O)cn1 (stereo not given) | -6.805 |
| c1coc(CN2CCc3onc(Cn4ccnc4)c3C2)c1 | -8.337 |
| CCn1ccnc1CN1CCN(CC(=O)NC(C)(C#N)C2CC2)CC1 (stereo not given) | -16.24 |
| CC(C)OCCOCc1cccc(NC(=O)NCC(=O)N(C)C)c1 | -22.62 |
| CCOc1ccccc1-c1cc2c(cc1C(N)=O)OCO2 | -7.69 |
| Cn1cc(-c2cnc3n2CCC32CCN(S(=O)(=O)C3CC3)CC2)cn1.O=C(O)C(F)(F)F | 2.089 |
| CC(C)(C)c1n[nH]c(C2CN(C(=O)c3cc(C4CC4)[nH]n3)CCO2)n1 (stereo not given) | 116 |
| Cc1ccccc1Cc1cnc(NC(=O)C2CNC(=O)N2)s1 (stereo not given) | 1.413 |
| O=C(NCC1CCC2(CC1)OCCO2)c1ccncc1F | -3.003 |
| CNC(=O)C1CCN(C(=O)c2cccn2Cc2cccs2)CC1 | 0.5999 |
| Cc1ccccc1N1CC2(CCN(Cc3nccn3C)C2)CC1=O.O=C(O)C(F)(F)F (stereo not given) | 12.68 |
| CC(=O)N1CCC(Oc2cccc(C#N)c2)CC1 | -7.429 |
| O=C1Nc2ccccc2CN(CC2CC2)C12CCNC2 (stereo not given) | 99.74 |
| O=C(NCc1ccc(N2CCCC2)nc1)N1CCc2sccc2C1 | -1.896 |
| Cn1cc(-c2nc(C3CCN(S(C)(=O)=O)CC3)cc3c2ncn3C)cn1 | 6.413 |
| CCn1cnnc1C1CCN(C(=O)c2c(C)oc(C)c2C)CC1 | 107.2 |
| CCN(C(C)=O)c1nc(CN2CCCC2Cn2cncn2)cs1 (stereo not given) | 93.1 |
| COCCn1cnc(-c2cc(C(=O)NC(C)C)c3ccccn23)c1 | -8.086 |
| CCOC(=O)CNC(=O)N1CCOC(Cc2ccc(OC)cc2)C1 (stereo not given) | -5.818 |
| CC(=O)Nc1ncc(-c2ccc(C)cc2)[nH]1 | -15.96 |

| SMILES | Percent Effect [%] |
| --- | --- |
| CN1CCN(c2ccc(NCc3ccsc3)cn2)CC1 | -12.65 |
| COCCC1(C(=O)NCCc2nncn2C2CC2)CCC1 | -3.297 |
| CCn1ccnc1CN1CCN(Cc2ccccn2)CC1C (stereo not given) | -25.03 |
| CN1CC2(CCN(CCCOCc3ccccc3)CC2)OC1=O | 106.4 |
| COc1cc(C)c2c(c1C)C[C@H]([C@H](C)C(=O)O)CC2 | -11.67 |
| CCOC(=O)CN(CC(F)(F)F)C(=O)c1nc(C)n2ccccc12 | -24.45 |
| Cc1cc(C(=O)NCC(F)(F)F)c2c(C3CCCN3)noc2n1 (stereo not given) | 103.2 |
| Cc1csc(N(C)C(=O)C2CC(=O)N(CCc3ccccc3)C2)n1 (stereo not given) | 4.812 |
| Cc1cc(CN2CCN(C(=O)NCCCc3cn[nH]c3C)CC2)on1 | -23.87 |
| O=C(C1CCCO1)N1CCCC2(CCN(c3cccnc3)CC2)C1.O=C(O)C(F)(F)F (stereo not given) | 111.1 |
| COc1cc(Cl)ccc1CNC(=O)N(C)C(C)CS(C)(=O)=O (stereo not given) | 2.125 |
| O=C1CCNc2ccc(F)cc2CN1Cc1ccccc1 | 102.2 |
| O=C1CC(NS(=O)(=O)N2CCOCC2)CN1Cc1ccc(F)cc1 (stereo not given) | -0.715 |
| CCc1c(C(=O)N2CCC3(CC(=O)NC3=O)C2)csc1C (stereo not given) | 4.433 |
| Cc1cc(C(=O)N2CCN(Cn3cc(Cl)cn3)CC2)on1 | 0.1609 |
| CN(C)C(=O)C1CCCN1C(=O)c1ccc(Cn2ccnc2)o1 (stereo not given) | -6.024 |
| Cc1ccc(N2CC[C@H]3C[C@H](C(=O)NCc4ccco4)O[C@H]3C2)nn1.O=C(O)C(F)(F)F | 108.4 |
| Cc1ncc(CN(C)C)c(C2CCCN2c2ncccn2)n1 (stereo not given) | 117.1 |
| Cc1cnn(CC2CCCCN2C(=O)c2cccnc2N(C)C)c1 (stereo not given) | 94.82 |
| COCCCNS(=O)(=O)c1ccc(N2CCCCS2(=O)=O)cc1 | 124.1 |
| CS(=O)(=O)c1ccc(CNC2CCCN(c3cccnn3)C2)cc1 (stereo not given) | 6.689 |
| Cc1ccc2nc(CN3CCC(O)(Cn4ccnc4)CC3)cc(O)c2c1 | -4.196 |

— ChEMBL document CHEMBL3988442, “University of Dundee, Small-Polar-MMV Screening Library” (2021)
